Test results taken from PubChem BioAssay AID588489 (Sanford-Burnham Center for Chemical Genomics, 2011).
Out of some 360,000 compounds screened, about 1,300 (0.36%) were called active. What follows is part of a selection rich in actives, with near analogues and random picks from the rest. Unmarked numbers belong to inactive results. Rule as the data show it: active = inhibition above about 35% (passing the limit was not always enough); inactive = the rest.

molecular target: Polyadenylate-binding protein 1 (Homo sapiens) (UniProt P11940); experiment: PAM2 peptide displacement from PABP1 MLLE – biochemical, fluorescence polarization, FITC-PAM2, GST-MLLE, primary screen (AID 588489); conditions: at 20 µM, stronger effect = higher value;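 also: plate controls were DMSO wells with GST-MLLE for no effect and wells lacking GST-MLLE protein for full effect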
Sequence (P11940 whole entry, looked up): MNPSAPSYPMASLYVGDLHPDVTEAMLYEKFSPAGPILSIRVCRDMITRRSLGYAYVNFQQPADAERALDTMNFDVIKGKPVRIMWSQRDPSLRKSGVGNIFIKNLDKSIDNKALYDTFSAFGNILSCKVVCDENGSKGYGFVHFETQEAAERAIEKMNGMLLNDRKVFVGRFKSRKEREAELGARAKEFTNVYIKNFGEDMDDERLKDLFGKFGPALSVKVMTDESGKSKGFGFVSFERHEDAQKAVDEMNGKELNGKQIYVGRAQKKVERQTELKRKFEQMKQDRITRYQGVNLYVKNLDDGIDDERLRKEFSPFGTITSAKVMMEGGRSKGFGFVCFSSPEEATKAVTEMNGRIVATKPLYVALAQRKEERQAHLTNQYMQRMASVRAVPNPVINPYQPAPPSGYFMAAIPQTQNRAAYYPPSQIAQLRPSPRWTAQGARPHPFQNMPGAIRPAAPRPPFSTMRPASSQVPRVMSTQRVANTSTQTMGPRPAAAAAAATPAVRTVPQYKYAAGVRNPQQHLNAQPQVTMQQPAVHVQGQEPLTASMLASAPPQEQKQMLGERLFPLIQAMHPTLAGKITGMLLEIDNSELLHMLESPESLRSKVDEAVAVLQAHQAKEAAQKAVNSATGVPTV

| SMILES | inhibition |
| --- | --- |
| Cc1ccc(C)c(S(=O)(=O)N2CCCOC2CNC(=O)C(=O)NC2CCCCC2)c1 (stereo unspecified) | -1.96% |
| Cc1ccccc1NC(=O)CSC1=NCCN1 | 16% |
| Cc1n[nH]c(=O)c2c(NC(=O)CSc3ccccc3F)oc(C)c12 | 25.1% |
| Cc1ccccc1NC(=O)N1CCCC1C(=O)NCc1ccccc1 (stereo unspecified) | -5.08% |
| CC(NC(=O)Nc1ccccc1)C(c1cccs1)N1CCN(c2ccccc2)CC1 (stereo unspecified) | -4.15% |
| Cc1ccc(C)c(NC(=S)NNC(=S)Nc2ccc(C(C)C)cc2)c1 | 30.8% |
| CC(=O)NC(CC(=O)Nc1cccc(S(=O)(=O)N2CCCC2)c1)c1ccccc1 (stereo unspecified) | -16.4% |
| Cc1cccc(NC(=O)NC(=S)NC(=O)c2ccccc2)c1 | 41.9% (active) |
| COc1ccccc1-n1c(SCC(=O)Nc2ccc(Cl)cc2)nc(O)c(Cc2ccccc2)c1=O | 18.6% |
| FC(F)(F)C1CCCN(c2nsc3ccccc23)C1 (stereo unspecified) | 33.5% |
| COc1cccc(-n2c(=S)sc3c(=O)n(-c4ccccc4OC)c(SCC4OCCO4)nc32)c1 | -1.94% |
| CCOCc1nnc(NC(=O)CCC2CCCCC2)s1 | -2.53% |
| O=C1c2ccccc2C(=O)N1CCc1nn[nH]n1 | -10.4% |
| C=CCn1c(SCC(=O)NCc2ccccc2)nnc1-c1cc(Br)ccc1O | -75.9% |
| O=C(CC12CC3CC(CC(C3)C1)C2)Nc1ccc2c(c1)COC2=O | 10.3% |
| COc1ccc(-c2nc(CS(=O)CC(=O)NCc3ccccc3)c(C)o2)cc1OC (stereo unspecified) | 19.8% |
| C=CCNC(=S)NNC(=O)c1ccc(Br)o1 | -45.2% |
| O=C(Cc1ccc(Br)cc1)N1CCN(c2ccccn2)CC1 | 61.7% (active) |
| CCOC(=O)N1CCN(C(c2cccnc2)c2ccc3cccnc3c2O)CC1 (stereo unspecified) | 37.9% (active) |
| CCOC(=O)Cc1cc(=O)[nH]c(/N=C(\N)Nc2ccc(OC)cc2)n1 | 3.52% |
| COCC(C)N=CC1=C(O)CC(C)(C)CC1=O (stereo unspecified) | 6.93% |
| CCCCNC(=O)C1(c2ccc(OC)cc2)CCOCC1 | -4.07% |
| Cc1cccc(NC(=O)CSC(N)=O)c1C | 38.8% (active) |
| CCOc1ccccc1N1C(=O)CC(Sc2nccc(C)n2)C1=O (stereo unspecified) | 20.7% |
| Cc1cc(NC(=O)c2cc3ccccc3o2)no1 | 16% |
| Cc1cc(C)c2c(-n3cccc3)c(C(=O)NNS(=O)(=O)c3ccc(F)cc3)sc2n1 | -3.3% |
